Values joined by “and” are separate entries in the source; they are usually repeats but may differ in a detail not shown here. Equal values may be shown once. Compounds without any hit were thinned out: in the full panel of roughly 83,000, 20% have a hit.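 The test compound was applied at a single concentration to cells in 96-well plates for 48 hours, and percent growth was recorded.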 A number with no mark means an inactive call. Active and inactive are the calls of the source. Rule for the calls: active = growth percent below 10; inactive = the rest.
Each compound was assayed on MDA-MB-468 breast (assay: NCI-60 one-dose screen, 48 h (100 = growth as untreated, 0 = no growth, -100 = all killed)). Settings: 10 µM unless noted.

| Structure (SMILES) | growth |
| --- | --- |
| COc1ccc(C2CC(=O)Nc3c2c(C)nn3-c2nc3ccccc3[nH]2)cc1OC (configuration not stated) | 59.6% |
| OCC1OC(O)C(O)C(O)C1O (configuration not stated) | 121% |
| O=C(Nc1cc(Cl)cc(Cl)c1)Oc1c(Cl)c(Cl)c(Cl)c(Cl)c1Cl | 101% |
| C#Cc1nc(/C=C/C(=O)c2nccn2C)cs1 | -28.5% (active) |
| COc1ccc(C2CC(c3ccc(Cl)cc3)=NN2/C=C2\SC(=S)N(NC(=O)Cc3ccccc3Nc3c(Cl)cccc3Cl)C2=O)cc1 (configuration not stated) | 75.2% |
| CS(=O)(=O)c1nnc(-c2ccccc2)s1 | -8.46% (active) |
| COc1ccc2c(c1)[n+]([O-])c(C(=O)/C=C/C=C(\Cl)c1cc(OC)c(OC)c(OC)c1)c(C)[n+]2[O-] | 62.2% |
| O=[N+]([O-])c1cccc(-c2nc3sccn3c2-c2ccnc(NCCNS(=O)(=O)c3ccc(C(F)(F)F)cc3)n2)c1 | 28.3% |
| COc1ccc(C2Nc3ccccc3-n3cccc32)cc1 (configuration not stated) | 108% |
| CC(=O)O[C@H]1CC[C@@]2(C)C(=CC[C@@H]3[C@@H]2CC[C@]2(C)C(=O)N(O)C(=O)C[C@@H]32)C1 | 83.6% |
| CN(C)c1ccc2c(c1)OC(N)=C(C#N)C2c1ccc2c(c1)CCO2 (configuration not stated) | 18.3% |
| c1ccc(-c2cn3c(-c4c[nH]c5ccccc45)csc3n2)cc1 | 3.41% (active) |
| FC(F)(F)c1cc(Nc2cccc(Oc3ccc(NC4=NCCN4)nc3)c2)ccc1Cl | -37.6% (active) |
| COc1ccc(C(=O)c2sc3nc(-c4cccs4)ccc3c2N)cc1OC | 8.13% (active) |
| C=COC(=O)C(C)(C)C | 106% |
| C#C[C@@]1(O)[C@@H](CO)O[C@@H](n2cnc3c(-c4ccccc4)ncnc32)[C@@H]1O | 111% |
| CCCCCCCCCCn1cc[n+](C)c1 | -42.1% (active) |
| N=C(N)c1ccc(-c2ccc(-c3cc(Cl)cc(Cl)c3)s2)nc1 | 15.7% |
| CCN(CC)Cc1cc(Nc2ccnc3cc(Cl)ccc23)ccc1OC | 93.6% |
| O=C1OC(C(O)C(O)CO)C(O)=C1O (configuration not stated) | 88.7% and 117% |
| NC(=O)c1c(NC(=O)c2ccc(Cl)cc2)sc2c1CCC(=O)C2 | 88.5% |
| CC(C)n1nc(C#Cc2cccc(O)c2)c2c(N)ncnc21 | -44.2% (active) |
| C#CCOc1cccc(Nc2ncnc3ccc(NC(=O)C=C)cc23)c1 | -25.7% (active) |
| COc1ccc(C2=NN(C(=O)c3ccc(S(C)(=O)=O)cc3)C(c3ccc(OC)c(OC)c3)C2)c(OC)c1 (configuration not stated) | 87% |
| CC(=O)[C@@H]1CC[C@]2(COS(=O)(=O)c3ccc(C)cc3)CC[C@]3(C)[C@H](CC[C@@H]4[C@@]5(C)CCCNC(C)(C)[C@@H]5CC[C@]43C)[C@@H]12 | 20.2% |
| O=C(c1ccc2ncc(-c3nc(NC4CC4)ncc3F)n2c1)N1CCOCC1 | 32.8% |
| CCN(CC)c1cc(C)c(Cc2c(OC)ccc3ccccc23)cc1C | 99.6% |
